About 1,600 (0.46%) of roughly 350,000 compounds were called active.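 The calls were made as follows: active = activation of at least 50%, plus an integration ratio under a set limit after plate pattern correction; inactive = the rest.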 The list comes from a sample in which actives are over-represented; it also holds similar structures and randomly drawn compounds.

For this test, the system named is CRF-binding protein / CRF receptor 2 complex (human). Description: agonists of CRF-BP/CRF-R2 complex, primary screen, cell-based, HEK293, calcium dye fluorescence, uHTS (AID 588473).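 Also: plate controls were neutral control wells without compound for no effect and CRF at EC100 for full effect.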 The note with it: calcium dye fluorescence (FLIPR), at 13.2 µM, stronger effect = higher value, percent of saturating CRF peptide response.
Turning to `COCCCNC(=O)[C@H]1N2C(=O)c3ccccc3C2SC1(C)C` (stereo partly drawn), the activation was 53.6% (active).

On to `CC1=CC2=NC(=O)/C(=C/c3coc4ccccc4c3=O)C(=N)N2O1`, for which the activation was 147% (active).

Turning to `CCCCNC(=O)C(C)N(CCN(C)C)C(=O)CCCN1C(=O)NC(c2ccc(Cl)cc2)C(C(=O)OCc2ccccc2)=C1C` (stereo not drawn), the activation is -0.71% (inactive).

Consider `Cc1cccc(C)c1N1CCN(S(=O)(=O)N2CCOCC2)CC1`, for which the activation was 16.7% (inactive).

Take `CCN(Cc1ccncc1)C(=S)Nc1ccccc1C`: the activation was -0.24% (inactive).

With `Cc1ccc(S(=O)(=O)/N=C2\C=C(NS(=O)(=O)c3ccc(C)cc3)C(=O)c3ccccc32)cc1`, the activation was -2.69% (inactive).

For the compound `Cc1cccc(NC(=O)CN2C(=O)CNC2=O)c1`, the activation was -0.73% (inactive).

Regarding `Cc1ccc(NC(=O)CSc2nc(=O)n(CCN(C)C)c3c2CCCC3)c(C)c1`, the activation is -0.4% (inactive).

As to `CC1CC1C(=O)OCC(=O)Nc1cccc(F)c1` (stereo not drawn), the activation was 1.09% (inactive).

For the compound `COc1ccc(Cl)cc1-n1c(=S)sc2c(=O)n(-c3ccc(F)cc3)c(SCC(=O)O)nc21`, the activation is -1.84% (inactive).

With `CC(C)n1c(-c2ccncc2)n[nH]c1=S`, the activation was -1.12% (inactive).

Consider `COc1ccc(N(CC(=O)Nc2ccc(F)c(F)c2)S(=O)(=O)c2c(C)[nH]c(=O)[nH]c2=O)cc1`, for which the activation was -1.2% (inactive).

On to `COc1ccccc1CNC(=O)C1CCCN(S(=O)(=O)c2cccc3cccnc23)C1` (stereo not drawn), for which the activation is -0.51% (inactive).

Turning to `N#C/C(=C/c1ccc(N2CCOCC2)o1)C(=O)N1CCOCC1`, the activation was 67.4% (active).

As to `CC(C)c1ccc(NC(=O)Cn2ncc3ccccc32)cc1`, the activation was -4.37% (inactive).

For the compound `C=CCOc1cccc(C2C(C(=O)c3ccc(C)o3)=C(O)C(=O)N2CCN2CCOCC2)c1` (stereo not drawn), the activation is 0.15% (inactive).

Turning to `C=CCOc1ccc(C2/C(=C(\O)c3c(C)[nH]c(C(=O)OC)c3C)C(=O)C(=O)N2CCN(C)C)cc1` (stereo not drawn), the activation was -2.8% (inactive).

On to `O=C(Nc1ccccc1)c1ccccc1NC(=O)C(F)(F)F`, for which the activation was 55.4% (active).

With `CCOCCc1c(O)nc(SCC(=O)NCc2ccco2)[nH]c1=O`, the activation was 0.28% (inactive).

For the compound `O=C(COc1ccc(S(=O)(=O)N2CCCC2)cc1[N+](=O)[O-])N1CCCCC1`, the activation was -0.47% (inactive).

For `CC(C(=O)O)N1C(=O)c2cccc3cccc1c23` (stereo not drawn), the activation is -0.43% (inactive).

Regarding `CCOC(=O)Cc1c(C)nc2c(C#N)c(C)nn2c1C`, the activation was -2.38% (inactive).

`Cc1nn(CC(=O)NC2CCCCC2)c(=O)c2cccn12`: the activation was -0.23% (inactive).

With `CCc1ccccc1N1CN(Cc2ccco2)CNC1=S`, the activation is 80.2% (active).

With `COc1cc(OC)cc(C(=O)N[C@H](C(=O)OCC(=O)NC(C)c2ccccc2)C(C)C)c1` (stereo partly drawn), the activation is 102% (active).

In the case of `Nc1nc(SCC(=O)NCCN2CCOCC2)nc2sc3c(c12)CCC3`, the activation is 2.46% (inactive).

As for `C=CCO/N=C/C1=C(O)C(C(=O)OC)C(C)(C)CC1=O` (stereo not drawn), the activation was 3.2% (inactive).

Consider `CCCN(CC(=O)Nc1ccc(C(N)=O)cc1)CC(=O)Nc1ccccc1C`, for which the activation is -1.42% (inactive).

Regarding `O=C(Nc1cccc2ccccc12)c1onc2c1CCCC2`, the activation is -2.42% (inactive).

On to `C[C@H]1CN([C@@H](C)CO)C(=O)Cc2cc(NC(=O)Cc3ccccc3)ccc2O[C@H]1CN(C)S(=O)(=O)c1cccs1`, for which the activation was 0.76% (inactive).

Consider `Cc1cccc(NC(=O)C(C)N2C(=O)C3C4CC(C(Br)C4Br)C3C2=O)c1` (stereo not drawn), for which the activation is 73.2% (active).

Regarding `CCN(Cc1nc2ccccc2c(=O)[nH]1)Cc1cc(=O)oc2cc(C)c(C)cc12`, the activation is -0.08% (inactive).

On to `CCOC(=O)NC(=O)C(=CNc1cccc(OC)c1)C(=O)NC(=O)OCC`, for which the activation was 2.88% (inactive).

Take `COCCCNCC(=O)Nc1sc(C)c(C)c1C(=O)OC`: the activation was -2.35% (inactive).

On to `O=C(N1CCOCC1)N1CCOCC1`, for which the activation is -0.16% (inactive).

Regarding `O=C(Nc1ccc2c(c1)OCCO2)C1CCCC1`, the activation was -0.49% (inactive).

In the case of `O=C(NC(Nc1nc2ccc([N+](=O)[O-])cc2s1)(C(F)(F)F)C(F)(F)F)c1ccccc1`, the activation is 69.9% (active).

As for `O=C(COc1ccc(Cl)cc1)NC(=S)Nc1ccccc1N1CCOCC1`, the activation was 1.42% (inactive).

On to `C[C@@H]1NS(=O)(=O)c2cc(Cl)ccc2O[C@@H]1c1ccccc1`, for which the activation is -1.15% (inactive).

Consider `COc1cccc(C=CC(=O)C=CC=Cc2ccccc2)c1`, for which the activation is 3.04% (inactive).

On to `CCn1c(=O)c2ccccc2n(CC(=O)N2CCCc3ccccc32)c1=O`, for which the activation was 0.82% (inactive).

Consider `OC(COCCC12CC3CC(CC(C3)C1)C2)CN1CCCCC1` (stereo not drawn), for which the activation is 0.79% (inactive).

As for `CC(C(=O)NC1CCS(=O)(=O)C1)N1C(=O)/C(=C/c2ccc(Cl)cc2)SC1=S` (stereo not drawn), the activation is 0.11% (inactive).

Consider `COc1cc(OC)c(-n2c(C)cc(C=O)c2C)cc1Cl`, for which the activation is 0.85% (inactive).

As for `COc1cc(OC)c(-n2cc(-c3ccc(Cl)cc3)[nH]c2=O)cc1Cl`, the activation was 180% (active).

As to `CC(=O)NC(=S)NNC(=O)c1ccc(Br)cc1`, the activation is -4.92% (inactive).

Turning to `N#CC1(NC(=O)COC(=O)CCN=C2NS(=O)(=O)c3ccccc32)CCCCC1`, the activation is 8.71% (inactive).

As to `C/C(=N\NC(=O)c1cc2c(s1)CCC(C)C2)c1cccnc1` (stereo not drawn), the activation is -0.26% (inactive).

`O=C(CCc1nc(-c2ccccc2)no1)Nc1cccc(C(=O)NC2CC2)c1`: the activation was -1.3% (inactive).

Regarding `Cc1ccc(NC(=O)COc2ccc(/C=N\NC(=O)c3cccnc3)cc2)cc1C`, the activation was 0.37% (inactive).

Consider `CCO[C@H]1OC(C(=O)N2CCN(Cc3ccccc3)CC2)=C[C@@H](c2cn(C(C)=O)c3ccccc23)[C@@H]1CCCO`, for which the activation was -0.99% (inactive).

In the case of `Nc1c(C(=O)c2cccs2)sc2nsc(SCCN3CCCCC3)c12`, the activation is 147% (active).

`NC(N)=Nc1nc2ccc(Br)cc2c(=O)[nH]1`: the activation was -1.35% (inactive).

Regarding `CCOc1ccccc1N1CN(Cc2ccccc2)CNC1=S`, the activation is -0.43% (inactive).

For the compound `O=C(O)C(c1ccccc1)N1C(=O)/C(=C\c2ccc(-c3cccc(Cl)c3)o2)SC1=S` (stereo not drawn), the activation was 53.1% (active).

On to `CCCc1ccc(OCC(=O)NNC(=S)NC(=O)c2ccco2)cc1`, for which the activation was 60.1% (active).

Regarding `Cc1cccc2c1-c1sc(C(=O)NCCCN3CCc4ccccc4C3)cc1CO2`, the activation was 3.21% (inactive).

As for `COCCN(C(=O)CCC(=O)Nc1nccs1)C(C(=O)NC(C)(C)C)c1ccc(Cl)cc1` (stereo not drawn), the activation is 0.68% (inactive).

The record behind these values is PubChem BioAssay AID588473 (Sanford-Burnham Center for Chemical Genomics, 2011).
